Among the test systems are T-47D breast; BT-549 breast; SW-620 colon; MCF7 breast; HCT-116 colon; HCC-2998 colon; KM12 colon.
Common to all, as to test: NCI-60 one-dose screen, 48 h (100 = growth as untreated, 0 = no growth, -100 = all killed)
Holding throughout (details): 10 µM unless noted

This is part of a sample that, as a whole, favours compounds with a hit. Of some 83,000 tested, about 20% had one in any assay.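 Step 1: grow cells in 96-well plates. Step 2: add test compound at a single concentration. Step 3: incubate 48 h. Step 4: record percent growth.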 Unmarked numbers belong to inactive results. Activity calls are given as the source filed them. The calls were made as follows: active = growth percent below 10; inactive = the rest.

For `COc1ccc(NC(=O)c2sc3nc(C)c(C(O)c4ccccc4)cc3c2N)cc1` (stereo not drawn), the growth in the test with T-47D breast is 23.9%; with BT-549 breast it was 65.8%; in the test on SW-620 colon, 25.4%; in the test with MCF7 breast, 19.1%; in the test on HCT-116 colon, 21.4%; with HCC-2998 colon, 19.4%.

On to `O=C(N/N=C/c1ccc(Cl)cc1Cl)c1ccc2nc(-c3ccc(Cl)cc3)[nH]c2c1`, for which the growth with T-47D breast is -13.1% (active); with BT-549 breast, 113%; in the test with SW-620 colon it was -28.3% (active); with MCF7 breast, -20% (active); with HCT-116 colon it was -1.88% (active); with HCC-2998 colon, 3.69% (active). The growth with KM12 colon is -29.1% (active).

`CN(C)c1ccc(/C=C2/C=C(c3ccccc3)OC2=O)cc1`: the growth was 86.9% in the test on T-47D breast; 98.6% with BT-549 breast; 95.2% with SW-620 colon; 56.6% in the test with MCF7 breast; 100% in the test with HCT-116 colon; 95% with HCC-2998 colon. Besides, the growth in the test with KM12 colon was 63.5%.

`COc1ccc(/C(C)=C(\c2ccc(OCCN3CCCCCC3)cc2)c2ccc(OC(=O)c3ccccc3)cc2)cc1`: the growth was 43.4% in the test with T-47D breast; 63.6% in the test on BT-549 breast; 44.8% with SW-620 colon; 13.5% with MCF7 breast; 19.4% in the test with HCT-116 colon; 77.5% in the test with HCC-2998 colon. Besides, the growth in the test with KM12 colon is 38.4%.

Take `COc1ccc(/C=C/C(=O)c2cc3c(N)c(C(=O)Nc4ccccc4C)sc3nc2C)cc1`: the growth is 39.9% with T-47D breast; 29.7% with BT-549 breast; 14.9% in the test with SW-620 colon; 9.36% (active) with MCF7 breast; 14.7% in the test with HCT-116 colon; 15.4% in the test on HCC-2998 colon. For the same compound, the growth in the test with KM12 colon is 10.6%.

Consider `Cc1nn(-c2ccccc2)c(N2CCCCC2)c1/C=N/NC(=O)Cn1c(=O)sc2ccccc21`, for which the growth with T-47D breast was 60.3%; with BT-549 breast it was 79.9%; in the test on SW-620 colon it was 81%; in the test on MCF7 breast it was 67.3%; with HCT-116 colon, 77.1%; with HCC-2998 colon, 68.4%. In addition, the growth with KM12 colon was 54%.

As for `COC(=O)c1ccc2c(c1)c1c(C)c3ccncc3c(C)c1n2C`, the growth in the test with T-47D breast was 29.7%; in the test with BT-549 breast it was 43.5%; with SW-620 colon, 21%; with MCF7 breast, 8.59% (active); in the test with HCT-116 colon it was 10.9%; with HCC-2998 colon, 61.5%. Moreover, in the test on KM12 colon, the growth was 23.2%.

`CCCCCCCCn1ccc2cc(NC(=O)Cn3cc(CN4CCOCC4)nn3)ccc21`: the growth is 93.4% in the test on T-47D breast; 78.2% in the test with BT-549 breast; 97.4% in the test on SW-620 colon; 89.5% in the test with MCF7 breast; 92.5% in the test on HCT-116 colon; 113% with HCC-2998 colon. In addition, the growth in the test on KM12 colon was 93.3%.

As to `CC(C)=CC(=O)N[C@@H]1CC2CCC3C(CC[C@@]4(C)C3CC[C@@H]4C(C)N(C)C)[C@@]2(C)C[C@@H]1O` (stereo partly drawn), the growth in the test on T-47D breast is 22.3%; with BT-549 breast, 66.1%; in the test with SW-620 colon, 28.2%; in the test with MCF7 breast, 33.9%; in the test on HCT-116 colon, 27.1%; in the test with HCC-2998 colon, 52%. Besides, the growth with KM12 colon is 38.2%.

Consider `COc1cc(C(=O)/C=C/c2ccc(N3CCN(C)CC3)cc2)cc(OC)c1OC`, for which the growth in the test with T-47D breast was 95.8%; in the test with BT-549 breast it was 100%; in the test with SW-620 colon, 88%; in the test on MCF7 breast, 96%; with HCT-116 colon, 104%; in the test with HCC-2998 colon, 101%.

Regarding `COc1ccc(C(O)c2cc3c(N)c(C(=O)Nc4cccc(Cl)c4)sc3nc2C)cc1` (stereo not drawn), the growth was 42.2% in the test with T-47D breast; 38.3% in the test on BT-549 breast; 27.1% in the test on SW-620 colon; 15.1% in the test with MCF7 breast; 10.3% in the test on HCT-116 colon; -19.9% (active) in the test on HCC-2998 colon. Also, the growth in the test on KM12 colon is 9.91% (active).

With `CCCCCCOC(=O)CC1=C(C)/C(=C/c2[nH]c(-c3ccc[nH]3)cc2OC)N=C1C`, the growth was -32.8% (active) in the test with T-47D breast; -33.9% (active) in the test on BT-549 breast; -74% (active) with SW-620 colon; -24.1% (active) with MCF7 breast; -79% (active) with HCT-116 colon; -47.5% (active) with HCC-2998 colon. Besides, in the test with KM12 colon, the growth was -51.4% (active).

`CC12CCC(/C(=C/NNc3ccc([N+](=O)[O-])cc3[N+](=O)[O-])C1=O)C2(C)C` (stereo not drawn): the growth with T-47D breast is 56.8%; with BT-549 breast, 69.4%; in the test with SW-620 colon, 64.8%; in the test on MCF7 breast, 50.6%; in the test on HCT-116 colon it was 50.7%; in the test on HCC-2998 colon it was 93.4%.

With `N#C/C(=C\c1ccc(Cl)cc1Cl)C(=O)Nc1ncc(Cc2ccc(Cl)c(Cl)c2)s1`, the growth was 58.5% with T-47D breast; 111% in the test with BT-549 breast; 62.6% in the test on SW-620 colon; 84% with MCF7 breast; 78.5% in the test with HCT-116 colon; 87% with HCC-2998 colon. Also, the growth with KM12 colon was 80.1%.

Turning to `Cc1nn(-c2ccccc2)c(/N=C/N(C)C)c1/C=C/C(=O)c1ccc(Cl)cc1`, the growth with T-47D breast was 101%; in the test on BT-549 breast, 87.3%; with SW-620 colon, 93.3%; in the test on HCT-116 colon, 74.7%; in the test with HCC-2998 colon, 101%; with KM12 colon it was 101%.

As to `CC1COCC(C)N1C1=C(Cl)C(=O)c2ccccc2C1=O` (stereo not drawn), the growth in the test on T-47D breast was -55.2% (active); in the test on BT-549 breast it was 76%; in the test with SW-620 colon, 42.6%; with MCF7 breast it was 50.8%; in the test on HCT-116 colon, -9.39% (active); with HCC-2998 colon it was 101%.

With `COc1ccc(Nc2ncccc2NC(=O)c2cn(Cc3cccc(Oc4ccccc4)c3)nn2)cc1OC`, the growth with T-47D breast was 49.2%; in the test with BT-549 breast, 73%; in the test with SW-620 colon, 73%; in the test with MCF7 breast, 48.5%; with HCT-116 colon it was 80.7%; in the test on HCC-2998 colon, 88.1%. For the same compound, the growth in the test on KM12 colon was 57.6%.

In the case of `COCC[C@H]1CCC/C=C/[C@@H]2C[C@H](O)C[C@H]2[C@H](O)/C=C/C(=O)O1`, the growth with T-47D breast is -10.9% (active); with BT-549 breast, 5.84% (active); in the test with SW-620 colon it was -20.8% (active); in the test with MCF7 breast it was -8.53% (active); in the test with HCT-116 colon, -66.7% (active); in the test with HCC-2998 colon, 2.4% (active). The growth in the test on KM12 colon was -51.4% (active).

With `CCOC(=O)c1c(NC(=O)CSc2n[nH]c3nc4ccccc4n23)sc(CC)c1C`, the growth in the test on T-47D breast is 97.1%; in the test on BT-549 breast it was 137%; with SW-620 colon it was 104%; with MCF7 breast, 91.9%; in the test on HCT-116 colon it was 93.9%; in the test on HCC-2998 colon, 105%. The growth in the test with KM12 colon is 98.3%.

Values taken from PubChem BioAssay (NCI).
